Assay outcomes deposited in PubChem by National Center for Advancing Translational Sciences (NCATS).
CHX counter = counter-screen for Shiga toxin inhibitors: cycloheximide protein synthesis inhibition. cell reporter, cycloheximide protein synthesis inhibition counterscreen. max response, %. hit rate 12% among 300,000. AID 2314; in the data active = max response mostly above about 13%, no sharp cut-off; inactive = mostly below about 14%; note: read at 38.3 µM for the half of the compounds with a filed dose; 0% is about no effect
Tb PYK inh = T. brucei pyruvate kinase inhibition. AID 624173. hit rate 0.12% among 410,000. Q57TT1. TbPYK enzyme, Kinase-Glo Plus ATP luminescence, 45 min. Potency, µM (titrated, usually from 76.8 µM), for the others: at the highest dose activity, negative = inhibition, most hits filed as inhibitors; note: potency is the fitted concentration of half-maximal effect; % is set by controls: 0 for no effect and ±100 for the full control effect; nearly all actives have a fitted effect of over 50% in size
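Glycolytic pyruvate kinase of T. brucei was incubated with substrate, test compound and 130 uM ADP for 45 minutes at room temperature. Luminescent Kinase-Glo Plus signal was measured after 10 minutes.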
FBPA Giardia inh = inhibitors of Giardia lamblia fructose-1,6-bisphosphate aldolase. A8B2U2. hit rate 0.71% among 290,000. Potency, µM (titrated, usually from 59.6 µM), for inactives: at the highest dose activity, negative = inhibition, actives largely listed as inhibitors. purified Giardia FBPA; note: potency is the fitted concentration of half-maximal effect; % is set by controls: 0 for no effect and ±100 for the full control effect; nearly all actives have a fitted effect of over 55% in size
Target sequence (A8B2U2 whole entry, looked up): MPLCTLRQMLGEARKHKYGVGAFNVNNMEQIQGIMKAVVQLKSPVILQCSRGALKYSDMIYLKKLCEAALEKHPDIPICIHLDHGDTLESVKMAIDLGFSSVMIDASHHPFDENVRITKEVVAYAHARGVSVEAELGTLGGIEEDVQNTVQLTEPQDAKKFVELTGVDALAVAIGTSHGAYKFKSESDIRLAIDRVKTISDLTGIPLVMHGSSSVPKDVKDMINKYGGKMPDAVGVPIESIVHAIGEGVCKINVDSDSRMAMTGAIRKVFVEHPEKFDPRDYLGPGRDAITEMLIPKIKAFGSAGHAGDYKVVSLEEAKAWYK
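40 nM FBPA preincubated 10 min at RT with compound (up to 57.5 uM final), then substrate plus GAPDH/TPI/NAD/arsenate coupling and diaphorase/resazurin added. Fluorescence read after 20 min at RT, 525/598 nm.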
LmPK inhibitor = blocks Leishmania mexicana pyruvate kinase activity. Q27686. purified LmPK, Kinase-Glo ATP luminescence, 1 h. Potency, µM (highest dose often 57.5 µM), for the others: top-dose activity change, negative = inhibition, most hits filed as inhibitors. hit rate 0.37% among 290,000; note: potency is the fitted concentration of half-maximal effect; % is set by controls: 0 for no effect and ±100 for the full control effect
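Pyruvate kinase activity monitored as ATP production (luciferase luminescence). Conditions: 0.1 nM enzyme, 0.5 mM PEP, 0.1 mM ADP, 1 h, RT; normalized against uninhibited and no-enzyme wells.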
Shiga toxin inh = inhibitors of Shiga toxin in Vero cells; Vero cells, Shiga toxin protein synthesis inhibition reporter; inhibition, % at 38.7 µM; hit rate 9.2% among 290,000; AID 2315; in the data active = inhibition mostly above about 28%, no sharp cut-off; inactive = mostly below about 43%; note: 0% is about no effect
Sm TGR inh = S. mansoni TGR enzyme inhibition | Q962Y6 | Potency, µM (top dose mostly 114 µM), without a hit: at the highest dose activity change, negative = inhibition, most hits filed as inhibitors | hit rate 3% among 360,000 | purified TGR, DTNB reduction, TNB absorbance 405 nm | AID 485364; note: potency is the fitted concentration of half-maximal effect; % is set by controls: 0 for no effect and ±100 for the full control effect; nearly all actives have a fitted effect of over 60% in size
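First, TGR (20 nM dispensed) and NADPH were mixed with compound. Second, a 15 min room-temperature incubation followed. Third, further NADPH and then DTNB were added to start the reaction. Finally, TNB absorbance was monitored kinetically.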
* hit, by the source's call; [ ] = another dose, or the depositor's remark. Shown is part of a subset that was picked to be rich in hits. Unless noted, calls come from the whole dose curve; as a rule, active = well fitted curve in the direction sought with a large enough effect; inconclusive = small, poorly fitted or top-dose-only effect, or another doubt; inactive = no such curve, though single readings can be large; an effect the other way counts as inactive or inconclusive.

How did CS(=O)(=O)Nc1ccc(C(=O)NCc2ccc3c(c2)OCO3)cc1 do in these assays?
CHX counter: -5.9; Tb PYK inh: 2.2%; FBPA Giardia inh: 6.9%; LmPK inhibitor: -7.7%; Shiga toxin inh: -10.0; Sm TGR inh: -27.5%

How did N/C(=N\OC(=O)c1cccc([N+](=O)[O-])c1)c1ccccn1 do in these assays?
CHX counter: 36.6*; Tb PYK inh: -7.5%; FBPA Giardia inh: -7.2%; LmPK inhibitor: -7.7%; Shiga toxin inh: 114.2*; Sm TGR inh: -3.3%

Results for C=CC1=C2C=C(C3CC3)N(c3ccc(OC)cc3)C=C2C(=O)C(C)(OC(=O)c2ccco2)C1=O (configuration not stated) ?
FBPA Giardia inh: -24.9%[12.9 µM]; LmPK inhibitor: 6.8%[11.5 µM]

What do the screens show for `O=C(COc1ccccc1Cl)NC(=S)Nc1ccc(CN2CCOCC2)cc1`?
CHX counter: -3.2; Tb PYK inh: -11.5%; FBPA Giardia inh: -0.7%; LmPK inhibitor: 2.8%; Shiga toxin inh: -1.6; Sm TGR inh: -14.2%

Results for COc1ccc(C2C=C(c3ccccc3)Nc3nc(NC(=O)/C=C/c4ccc(Cl)cc4)nn32)cc1 (configuration not stated) ?
Tb PYK inh: 3.9%; Sm TGR inh: -3.2%

Results for CCNc1ncc2nc(-c3cc(F)cc(F)c3)c(=O)n(CCc3ccccc3)c2n1 ?
FBPA Giardia inh: -18.6%

Results for O=C(CSc1nnc(Cc2ccccc2)o1)c1ccc(F)cc1 ?
CHX counter: 8.0*; Tb PYK inh: 0.9%; FBPA Giardia inh: 0.9%; LmPK inhibitor: 1.9%; Shiga toxin inh: 19.1; Sm TGR inh: -13.3%

What do the screens show for `CC(C(=O)Nc1ccc(Cl)cc1)N(C)Cc1cccs1` (configuration not stated)?
CHX counter: 11.8; Tb PYK inh: -16.0%; FBPA Giardia inh: 7.5%; LmPK inhibitor: 0.4%; Shiga toxin inh: 21.5; Sm TGR inh: 11.3%

How did COc1ccccc1CNC(=O)CCS(=O)(=O)c1cccc2nonc12 do in these assays?
CHX counter: 9.1; Tb PYK inh: 0.4%; FBPA Giardia inh: -6.3%; LmPK inhibitor: 1.7%; Shiga toxin inh: 8.4; Sm TGR inh: 44.7µM*

How did Cn1cccc1Cc1nnc(SCC(=O)NCc2ccco2)n1-c1ccc(F)cc1 do in these assays?
CHX counter: 2.3; Tb PYK inh: -5.3%; FBPA Giardia inh: -4.4%; LmPK inhibitor: 4.3%; Shiga toxin inh: 17.3; Sm TGR inh: 44.7µM*

Results for CCN1CCN(C(=O)c2cc(-c3ccco3)nc3ccccc23)CC1 ?
Tb PYK inh: 2.7%; Sm TGR inh: 28.2µM*

Results for Cc1cccc(C(=O)O/N=C(\N)CS(=O)(=O)c2ccccc2)c1 ?
CHX counter: 15.6*; Tb PYK inh: -0.5%; LmPK inhibitor: 0.8%; Shiga toxin inh: 48.1; Sm TGR inh: 0.4%

What do the screens show for `O=C(c1cccc(Cl)c1)c1nn(-c2ccccc2)c(=O)cc1C(F)(F)F`?
CHX counter: -2.1; Tb PYK inh: 0.6%; FBPA Giardia inh: -1.1%; LmPK inhibitor: -1.2%; Shiga toxin inh: 19.7; Sm TGR inh: -3.3%

What do the screens show for `CCOC(=O)CCSc1nc(C)c2cc(C)ccc2n1`?
CHX counter: 30.4*; Tb PYK inh: -5.5%; FBPA Giardia inh: 3.7%; LmPK inhibitor: 5.0%; Shiga toxin inh: 75.4*; Sm TGR inh: -6.8%

What do the screens show for `CCOC(=O)c1nc(NCCc2ccccc2)sc1C`?
CHX counter: 52.7*; Tb PYK inh: 3.0%; FBPA Giardia inh: 3.0%; LmPK inhibitor: 7.4%; Shiga toxin inh: 132.6*; Sm TGR inh: 0.3%

How did COc1ccccc1C(=O)Nc1cc2ccccc2oc1=O do in these assays?
CHX counter: 18.7*; Tb PYK inh: -5.7%; FBPA Giardia inh: 0.3%; LmPK inhibitor: 4.9%; Shiga toxin inh: 43.3*; Sm TGR inh: -22.1%

Results for Cc1ccc(OC(=O)c2oc3ccc(F)cc3c2C)c(C)c1 ?
CHX counter: 34.6*; Tb PYK inh: -8.9%; LmPK inhibitor: -5.0%; Shiga toxin inh: 45.7; Sm TGR inh: -15.5%

What do the screens show for `Cc1ccc(SCCCCN2CCNCC2)cc1`?
CHX counter: 36.9*; Tb PYK inh: 13.7%; FBPA Giardia inh: inconclusive; LmPK inhibitor: -2.1%; Shiga toxin inh: active; Sm TGR inh: -18.0%

How did N/C(=N\OC(=O)CCCOc1ccccc1)c1ccc(Br)cc1 do in these assays?
CHX counter: 1.2; Tb PYK inh: 6.9%; FBPA Giardia inh: -2.5%; LmPK inhibitor: 1.3%; Shiga toxin inh: -10.5; Sm TGR inh: 6.8%

Results for O=C(Cn1c(-c2ccccc2)c[n+]2ccsc12)c1ccc([N+](=O)[O-])cc1 ?
CHX counter: 20.9*; Tb PYK inh: -8.9%; FBPA Giardia inh: -5.8%; LmPK inhibitor: -0.8%; Shiga toxin inh: 70.5*; Sm TGR inh: 3.5%

What do the screens show for `O=C(Nc1ccc(F)c(Cl)c1)c1nsc(Cl)c1Cl`?
CHX counter: 46.8*; Tb PYK inh: 1.0%; FBPA Giardia inh: -1.1%; LmPK inhibitor: inconclusive; Shiga toxin inh: 82.2*; Sm TGR inh: 21.4%

Results for O=C(CCl)N1CCCC1c1ccc2c(c1)OCCO2 (configuration not stated) ?
CHX counter: 2.7; Tb PYK inh: -19.3%; LmPK inhibitor: -6.6%; Shiga toxin inh: -10.0; Sm TGR inh: 3.55µM*

What do the screens show for `Cc1cc(Nc2ccccc2)n(-c2nc3ccccc3[nH]2)n1`?
CHX counter: 0.8; Tb PYK inh: -4.8%; FBPA Giardia inh: inconclusive; LmPK inhibitor: 1.0%; Shiga toxin inh: 10.6; Sm TGR inh: 1.7%

What do the screens show for `COC(=O)Cc1csc(Nc2ccc(Cl)cc2)n1`?
CHX counter: 22.1*; Tb PYK inh: -5.5%; FBPA Giardia inh: 0.3%; LmPK inhibitor: -3.5%; Shiga toxin inh: 35.7; Sm TGR inh: -9.8%

Results for COCCN(C(=O)COC(=O)CCC1CCCCC1)c1c(N)n(Cc2ccccc2)c(=O)[nH]c1=O ?
Tb PYK inh: 0.2%

Results for COc1ccc(C=C2CS(=O)(=O)CC(=Cc3ccc(OC)cc3)C2=O)cc1 ?
Tb PYK inh: 1.4%

Results for Cc1ccc(/C=N/N2CCN(Cc3cccc4ccccc34)CC2)s1 ?
CHX counter: -4.2; Tb PYK inh: -1.5%; FBPA Giardia inh: -0.6%; LmPK inhibitor: -10.8%; Shiga toxin inh: -1.5; Sm TGR inh: -16.1%

Results for CCOC(=O)c1ccc(N2CC3=C(C2=O)C(c2ccc(OC)cc2)NC(=O)N3C)cc1 (configuration not stated) ?
Tb PYK inh: -3.7%; Sm TGR inh: 13.3%
